# HT1080NT lethal – kills 2HG-producing HT-1080-NT fibrosarcoma cells. Potency, µM (top dose mostly 46.1 µM), inactives show at the highest dose activity, negative = less viability, hits mostly cytotoxic. 360,000 compounds, 1.6% hits. HT-1080-NT fibrosarcoma viability, CellTiter-Glo ATP luminescence, 48 h;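 note: NT is the 2HG producing partner of a matched IDH1 knockdown line; potency is the fitted concentration of half-maximal effect; 0% = DMSO-treated cells and -100% = media-only wells without cells; nearly all actives have a fitted effect of over 55% in size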
#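 HT-1080-NT fibrosarcoma cells (2HG-overproducing), 750 cells/well in RPMI with 5% FBS, dosed after 2 h and incubated 48 h at 37C. CellTiter-Glo luminescence normalized to DMSO and no-cell wells; concentration-response curves fitted and classed.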
# IL-1B inflam inh – inhibitors of inflammasome signaling (IL-1 beta secretion). AID 743279. activity change, % at 57.5 µM. 360,000 compounds, 4.7% hits. THP-1 LPS/ATP IL-1B secretion, AlphaLISA, 16 h; active compounds read low; in the data active = activity change below about -50%; inconclusive = mostly about -30% to -49%
#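 Secreted IL-1B measured by AlphaLISA bead assay after 16 h compound exposure of THP-1 cells; compounds (final up to 57.5 uM) added 1 h before LPS (250 ng/mL) and ATP (1.25 mM) stimulation; lower signal means less secretion.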
# HT1080 IDH1KD tx – toxicity to HT-1080 IDH1 knockdown cells (counter line). HT-1080 IDH1 knockdown viability, ATP luminescence, 48 h. Potency, µM (top dose mostly 46.1 µM), without a hit: at the highest dose activity, negative = toxicity, actives largely listed as cytotoxic. 360,000 compounds, 2% hits. AID 686971;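 note: potency is the fitted concentration of half-maximal effect; 0% = DMSO wells and -100% = cell-free medium wells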
#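 Luminescent ATP read-out (CellTiter-Glo, 10 min at room temperature) after 48 h compound exposure at 37 °C gave viability of IDH1-knockdown HT-1080 cells. Activity was normalised to DMSO and cell-free wells, then fitted as concentration-response curves.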
# DT40 TDP1 CPT – growth inhibition of DT40 Tdp1-/-;hTDP1 cells with camptothecin (screen for TDP1 inhibitors); chicken DT40 Tdp1-/-;hTDP1 cells + 20 nM CPT, ATP luminescence, 48 h; Potency, µM (highest dose often 46.2 µM), inactives show at the top dose activity change, negative = growth inhibition, most hits filed as inhibitors; 420,000 compounds, 12% hits; AID 686979; note: potency is the fitted concentration of half-maximal effect; nearly all actives have a fitted effect of over 55% in size
#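 Cell growth measured by CellTiter-Glo luminescence after a minimum 48 h, 37 C compound exposure with 20 nM CPT in Tdp1-knockout DT40 cells stably expressing hTDP1, seeded 400/well; qHTS titration format.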
# TDP1 cell noCPT – qHTS for Inhibitors of human tyrosyl-DNA phosphodiesterase 1 (TDP1): qHTS in cells in absence of CPT. DT40 Tdp1-/- hTDP1 cells, no CPT, ATP luminescence, 48 h. Potency, µM (top dose mostly 46.2 µM), for inactives: top-dose activity change, negative = growth inhibition, usual class: inhibitors. 420,000 compounds, 15% hits. AID 686978, 2013; note: potency is the fitted concentration of half-maximal effect; nearly all actives have a fitted effect of over 55% in size
#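 A cellular qHTS used chicken DT40 cells lacking endogenous Tdp1 but carrying stably transfected human TDP1. Compounds were applied without camptothecin, and cell growth kinetics were judged by ATP-dependent luminescence after ≥48 hr.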
# The depositor's hits bear a star; ? = inconclusive; . = not tested or not shown; [ ] = dose if it differs, or a comment. An excerpt weighted towards active compounds, which were near 19% of everything screened. Unless noted, calls come from the whole dose curve; as a rule, active = well fitted curve in the direction sought with a large enough effect; inconclusive = small, poorly fitted or top-dose-only effect, or another doubt; inactive = no such curve, though single readings can be large; an effect the other way counts as inactive or inconclusive. Unless noted, % is set by controls: 0 for no effect and ±100 for the full control effect.
SMILES,HT1080NT lethal,IL-1B inflam inh,HT1080 IDH1KD tx,DT40 TDP1 CPT,TDP1 cell noCPT
Cc1ccccc1CN1CCN(c2nc3ccccc3s2)CC1,-3%,18,-8%,18µM*,-15%
N#C/C(=C\c1ccco1)Sc1nc2ccccc2s1,-7%,-66*,-18%,-17%,-18%
O=C1CCC/C1=c1\s/c(=C\c2cccnc2)c(=O)n1-c1ccccc1,0%,-75*,-2%,?,16µM*
COc1ccc(NC(=O)NCCCCc2ccccc2)c(OC)c1,12%,6,8%,?,17%
CCOC(=O)[C@]12CCC=C1N(CCC1=CCCCC1)C(=O)[C@H](CC(=O)NCc1cccs1)C2,10%,-1,3%,?,?
COc1ccccc1-c1nnc(SCC(=O)c2c(N)n(C3CC3)c(=O)[nH]c2=O)o1,-2%,27,-5%,0%,-12%
Cc1ccc(Oc2cc([N+](=O)[O-])cc3c2C(=O)Nc2ccccc2O3)cc1,?,-17,-28%,?,15µM*
CC(=O)NCCCC(=O)NN1C(=S)N(Cc2ccccc2)C(=O)C1CC(=O)Nc1cccc(C)c1 (centres undefined),-20%,21,-8%,-6%,2%
Cc1cc(C(=O)NC(=S)Nc2ccccc2N2CCCC2)ccc1[N+](=O)[O-],-2%,20,21%,7%,-29%
C/C(=N\Nc1cc(-c2ccccc2)nc(-c2ccc(Br)cc2)n1)c1cccc(N)c1,11µM*,-6,18µM*,26µM*,?
COC(=O)c1ccc(C)c(NS(=O)(=O)c2ccc3c(c2)OCCO3)c1,0.5µM*,42,0.71µM*,0.92µM*,0.92µM*
COc1ccc(C(CC(=O)c2ccc(C)cc2)Sc2ccccc2N)cc1 (centres undefined),-19%,8,-12%,23µM*,?
Cc1c(C(=O)OC2CCCC2C)[nH]c2c1C(=O)CCC2 (centres undefined),1%,-10,2%,21µM*,?
CCCc1nc2ccccc2c(=O)n1/N=C/c1c(C)[nH]n(-c2ccc(C)cc2)c1=O,16µM*,44,18µM*,21µM*,12µM*
CCOC(=O)N1CCN(CC(O)COc2ccc3c(c2)CCC3)CC1 (centres undefined),1%,5,4%,-10%,4%
O=C(Nc1ccnc(-c2cccnc2)n1)c1cccc(Cl)c1Cl,1%,-3,1%,21µM*,23µM*
O=C(Nc1cccc(C(F)(F)F)c1)NC1CCCCC1,?,-3,?,23µM*,?
CC(=O)c1cc(-c2ccccc2)n(CC(=O)NCCc2ccc(C)cc2)c1C,.,.,.,15µM*,8.2µM*
COc1ccc(NC(=S)N(CCN(C)C)C(C)c2ccco2)cc1Cl (centres undefined),-4%,-1,12%,-26%,16µM*
CCOc1cc(NC(=S)NCC2CCCO2)c(OCC)cc1NC(=O)c1ccc(OC)cc1 (centres undefined),1%,17,2%,-3%,-9%
Cc1cc2nc(SCC(=O)N(C)C)c3c(c2cc1C)CCCC3,-13%,15,?,-20%,?
O=C(CSc1nc2ccccc2c(=O)[nH]1)c1ccc(O)cc1O,-30%,28,?,13µM*,?
O=C(CCN1C(=O)/C(=C/c2cccs2)SC1=S)Nc1cccc(O)c1,-10%,-82*,-9%,-22%,?
NC(=O)c1cc(NC(=O)c2ccc(NS(=O)(=O)c3cccs3)cc2)cc(C(N)=O)c1,29%,-4,1%,-21%,-14%
Cc1ccc(OCC(=O)Nc2ccc(-c3nc4ccc(C)cc4o3)cc2)cc1,.,.,.,16µM*,18µM*
CN1CC[C@H](CN2c3ccccc3Sc3ccccc32)C1,.,.,.,?,13µM*
CCN(CC)S(=O)(=O)c1ccc(N/N=C(\C)c2cccnc2)nc1,10%,-51*,13%,3%,-5%
CC(Sc1nnc(-c2cccnc2)n1N)C(=O)Nc1ccc2c(c1)OCCO2 (centres undefined),-2%,10,-3%,-8%,5%
CC(=O)c1ccc(OC2(C)CCN(Cc3csc4ccccc34)C2)cc1 (centres undefined),-17%,-1,-15%,?,?
N#Cc1ccccc1OCC(=O)OCC(=O)NC1CCS(=O)(=O)C1 (centres undefined),4%,17,-3%,7%,0%

# Screening results: PubChem BioAssay, National Center for Advancing Translational Sciences (NCATS)
